Assay results published in PubChem BioAssay AID449739 (Vanderbilt High Throughput Screening Facility, 2010).
In all, about 100,000 compounds went through this assay and about 4,200 (4.2%) were called active.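 The calls were made as follows: active = single-dose well whose peak fluorescence ratio is a statistical outlier from its plate by either plate-standardised score or position-corrected B-score; inactive = the rest.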 Only a selection was taken, and actives are over-represented in it overall.

biological target: Voltage-dependent T-type calcium channel subunit alpha-1H (Homo sapiens) (UniProt O95180); assay: Cav3.2 calcium influx blockers – cell-based, Fluo-4 calcium fluorescence, FDSS, MLSMR library, primary screen (AID 449739); conditions: Cav3.2-expressing cells, at 10 µM, stronger effect = lower value
Sequence (O95180 whole entry, looked up): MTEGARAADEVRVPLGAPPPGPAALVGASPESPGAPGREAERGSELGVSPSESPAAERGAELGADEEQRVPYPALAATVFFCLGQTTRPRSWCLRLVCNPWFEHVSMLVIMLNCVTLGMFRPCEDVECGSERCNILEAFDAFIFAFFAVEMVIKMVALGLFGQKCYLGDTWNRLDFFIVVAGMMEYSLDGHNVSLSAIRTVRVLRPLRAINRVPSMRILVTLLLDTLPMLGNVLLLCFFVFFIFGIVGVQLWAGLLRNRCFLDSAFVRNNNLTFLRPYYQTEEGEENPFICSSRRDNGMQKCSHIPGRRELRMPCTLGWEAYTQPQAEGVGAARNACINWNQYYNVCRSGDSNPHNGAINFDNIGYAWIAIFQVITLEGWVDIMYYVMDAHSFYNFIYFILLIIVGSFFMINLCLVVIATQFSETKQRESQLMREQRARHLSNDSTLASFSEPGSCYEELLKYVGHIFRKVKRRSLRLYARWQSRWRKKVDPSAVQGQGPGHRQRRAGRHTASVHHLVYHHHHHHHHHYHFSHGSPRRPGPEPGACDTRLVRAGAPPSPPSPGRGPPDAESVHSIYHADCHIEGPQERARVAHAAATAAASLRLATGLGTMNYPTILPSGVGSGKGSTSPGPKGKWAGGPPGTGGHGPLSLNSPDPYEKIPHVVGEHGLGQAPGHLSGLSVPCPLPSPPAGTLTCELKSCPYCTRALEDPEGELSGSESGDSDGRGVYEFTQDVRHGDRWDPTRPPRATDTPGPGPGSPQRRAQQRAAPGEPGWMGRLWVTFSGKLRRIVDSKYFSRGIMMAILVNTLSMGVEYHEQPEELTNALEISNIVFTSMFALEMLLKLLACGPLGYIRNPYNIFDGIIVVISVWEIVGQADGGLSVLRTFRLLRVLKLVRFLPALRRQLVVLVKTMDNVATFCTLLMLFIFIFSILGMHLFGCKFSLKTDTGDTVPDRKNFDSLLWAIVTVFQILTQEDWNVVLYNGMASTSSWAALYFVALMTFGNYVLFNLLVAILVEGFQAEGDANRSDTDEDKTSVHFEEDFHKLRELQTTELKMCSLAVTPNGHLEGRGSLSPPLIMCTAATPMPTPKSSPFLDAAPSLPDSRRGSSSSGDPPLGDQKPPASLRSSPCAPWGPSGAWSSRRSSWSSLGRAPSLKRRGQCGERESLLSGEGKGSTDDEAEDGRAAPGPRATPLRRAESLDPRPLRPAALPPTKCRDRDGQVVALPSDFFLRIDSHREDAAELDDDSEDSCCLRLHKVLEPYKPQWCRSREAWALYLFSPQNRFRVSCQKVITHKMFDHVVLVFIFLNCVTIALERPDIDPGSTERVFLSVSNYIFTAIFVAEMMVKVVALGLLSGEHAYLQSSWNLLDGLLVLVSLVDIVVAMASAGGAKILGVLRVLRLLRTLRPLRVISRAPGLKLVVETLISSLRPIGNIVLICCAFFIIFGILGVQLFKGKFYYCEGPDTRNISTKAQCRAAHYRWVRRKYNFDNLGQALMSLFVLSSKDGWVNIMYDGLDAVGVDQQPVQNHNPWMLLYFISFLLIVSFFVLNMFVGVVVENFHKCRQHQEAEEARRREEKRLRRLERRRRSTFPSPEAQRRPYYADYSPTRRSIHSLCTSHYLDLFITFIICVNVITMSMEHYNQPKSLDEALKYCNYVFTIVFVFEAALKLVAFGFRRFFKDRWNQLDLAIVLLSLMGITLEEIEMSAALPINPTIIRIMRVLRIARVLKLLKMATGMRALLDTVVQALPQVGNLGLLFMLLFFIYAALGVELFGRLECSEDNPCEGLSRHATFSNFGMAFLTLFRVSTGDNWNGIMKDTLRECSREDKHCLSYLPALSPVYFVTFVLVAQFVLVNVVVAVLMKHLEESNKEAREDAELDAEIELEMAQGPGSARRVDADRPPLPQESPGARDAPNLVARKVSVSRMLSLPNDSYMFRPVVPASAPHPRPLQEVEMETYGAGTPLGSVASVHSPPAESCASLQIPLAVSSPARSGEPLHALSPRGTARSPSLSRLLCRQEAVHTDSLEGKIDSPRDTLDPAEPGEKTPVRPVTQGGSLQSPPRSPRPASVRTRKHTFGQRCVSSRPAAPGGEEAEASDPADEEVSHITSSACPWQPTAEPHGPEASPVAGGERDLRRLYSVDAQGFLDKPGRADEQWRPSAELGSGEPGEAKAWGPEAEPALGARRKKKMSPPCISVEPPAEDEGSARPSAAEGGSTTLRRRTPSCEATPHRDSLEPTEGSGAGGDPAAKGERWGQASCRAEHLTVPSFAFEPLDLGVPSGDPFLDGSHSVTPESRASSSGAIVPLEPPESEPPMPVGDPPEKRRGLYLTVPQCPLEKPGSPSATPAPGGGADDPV

B-score, active:
COC(=O)C(NC(=O)c1ccc(OC)cc1)(Nc1ncc(S(=O)(=O)c2ccc([N+](=O)[O-])cc2)s1)C(F)(F)F (stereo not given) -8.97, CC(C)C[C@H](CO)Nc1nc(N(C)c2cccc(Cl)c2)c2ncn(C(C)C)c2n1 -3.33, O=C(CC1NCCNC1=O)Nc1ccc(Oc2ccccc2)cc1 (stereo not given) -5.21, Cc1ccc2cc(CCNC(=O)c3c(-c4ccccc4Cl)noc3C)c(=O)[nH]c2c1 -4.54, COC(=O)c1sccc1NC(=O)CSc1ccccc1NS(=O)(=O)c1cc(Cl)ccc1Cl -4.82, Cc1ccc(/C=N/NC(=O)C2=NNC(c3ccccc3)(c3ccccc3)C2)c(O)c1 -6.92, O=C(CC(O)(C(F)(F)F)C(F)(F)F)Nc1ccc(Cl)c(Cl)c1 -6.32, Cc1ccc(Cn2c(C)nc3c(c2=O)c2nc4ccccc4nc2n3Cc2ccco2)cc1 -6.69, Cc1ccc(C2(c3ccc(C)cc3)NC(=O)N(Cc3c(C)noc3C)C2=O)cc1 -6.31, CCCCOc1ccc(N(CC(=O)NCC2CCCO2)C(=O)CCC(=O)Nc2cc(C)ccn2)cc1 (stereo not given) -9.41, O=C(NCCc1ccc2c(c1)OCCO2)c1cc2ccccc2o1 -3.85, CC(C)C(=O)Nc1cccc(NC(=S)NC(=O)C(c2ccccc2)c2ccccc2)c1 -5.49, O=C(CSCc1ccc(Cl)cc1)N1CCN(Cc2ccc3c(c2)OCO3)CC1 -5.77

B-score, inactive:
Cc1nn(C)c(Oc2ccccc2)c1CCNS(=O)(=O)c1ccc(F)cc1 -1.06, Cc1onc(-c2c(Cl)cccc2Cl)c1C(=O)c1c[nH]c(C(=O)NC2CC2)c1 0.359, CC(=O)Nc1ccn(Cc2c(F)cccc2Cl)n1 -0.881, COC(=O)c1cn(CC(=O)NCc2cccs2)c2ccccc12 -0.599, Cc1ccccc1NC(=O)c1ccccc1 0.346, c1ccc(-n2nnnc2NC2CCCCCC2)cc1 0.00228, O=C(O)C1CC=C(Cl)CC1C(=O)NCc1ccccc1 (stereo not given) 0.671, COc1ccc(-c2cn(-c3ccc(C)cc3)c(=O)n2CC(=O)Nc2ccc(OC)c(OC)c2)cc1 -1.46, CCn1c(O)c2ccc(C(=O)N=NC(=O)c3cccnc3)cc2c1O -0.0483, NS(=O)(=O)c1cccnc1Nc1cccc(Cl)c1 -0.12, Cc1ccc(-c2csc(N(Cc3ccco3)C(=O)c3cccs3)n2)cc1 -1.85, O=C(CCNS(=O)(=O)c1ccccc1C(F)(F)F)NCc1ccc2c(c1)OCO2 -0.223, CC1C/C(=N/NC(=O)c2cccs2)CC(C)(C)C1 (stereo not given) 0.092, COC(C[C@H](O)CC(=O)COCc1ccccc1)OC 0.759, CC1=C(C)C(=O)OC(C(C)C2CCC3C4CC=C5CC(OC6OC(COC7OC(CO)C(O)C(O)C7O)C(O)C(O)C6O)CC(O)C5(C)C4CCC23C)C1 (stereo not given) -0.348, CCNc1nc(N)nc(-c2cc(Cl)ccc2OC)n1 0.499, C=CCn1c(Cn2nnc3ccccc32)nnc1SCC(=O)N/N=C/c1cc(Br)cc(OC)c1O 0.722, COc1cc(/C=N/NC(=O)Nc2ccccc2)ccc1OCCOc1ccccc1C -1.44, Cc1[nH]c2ccccc2c1C(=O)COC(=O)C(C)C 0.085, CCCOc1ccc(N2C(=O)CC(N(CCc3ccc(S(N)(=O)=O)cc3)C(C)=O)C2=O)cc1 (stereo not given) -0.148, O=C(NCc1ccccc1)c1onc(CSc2ccncc2)c1C(=O)NCc1ccccc1 -0.591, COc1ccc(NS(=O)(=O)c2ccc(NC(=S)NC(=O)CC(C)C)cc2)cc1 -2.74, C/C(=N\NS(=O)(=O)c1cccc([N+](=O)[O-])c1)c1cc2ccccc2o1 -0.824, NC(=O)CC(NC(=O)Cc1cccc2ccccc12)c1ccc(NCc2cc(F)ccc2F)c([N+](=O)[O-])c1 (stereo not given) -0.287, CC(C)Oc1ccc(CCc2n[nH]c(=S)n2Cc2ccccc2)cc1 -1.48, COCCCn1c(SCc2cccc(OC)c2)nc2cc(OC)c(OC)cc2c1=N -0.819, CCOC(=O)Cc1csc(NC(=O)C(C)(C)C)n1 0.211, O=C(CN1CCN(c2ccccn2)CC1)NC1CCCCC1 0.646, O=C(CSc1nnc(-c2cccnc2)n1Cc1ccco1)c1ccc(Cl)cc1 0.695, COc1ccc(C(=O)Nc2ccc(S(=O)(=O)NC(C)C)cc2)cc1 1.46, Cc1nc(NC(=O)c2cccc(Cl)c2)sc1-c1csc(Nc2cccc(Cl)c2)n1 1.63, COC(=O)CCCC1=CC2=C(c3ccccc3)C(=O)C(C)(OC(=O)C3CCCC3)C(=O)C2=CN1c1ccc(OC)cc1 (stereo not given) 0.00545, CCN(CC)S(=O)(=O)c1cccc(C(=O)Nc2ccccc2)c1 0.194, Cc1cc(C)c2nc(NC(=O)c3ccc4c(c3)OCO4)sc2c1 0.981, CCc1ccc2c(c1)cc(CN(C(=S)Nc1ccccc1Cl)C1CC1)c1nnnn12 0.523, C=CC(COCc1ccccc1)N(Cc1ccccc1)S(=O)(=O)c1ccccc1Br (stereo not given) -0.978, COc1ccc(NC(=O)c2cccc(NC(=O)c3ccco3)c2)c(OC)c1 -2.2, Cc1ccc(N(CC(=O)Nc2cccc(N(C)S(C)(=O)=O)c2)S(C)(=O)=O)cc1 1.01, Cc1cccc(N2CCN(C(=O)CN(C)S(=O)(=O)c3ccc4c(c3)CCC(=O)N4)CC2)c1C 1.04, CCCCN1C(N)=NC[C@@H]1Cc1ccccc1 -0.563, Cc1ccc2c(c1)-c1c(ssc1=S)C(C)(C)N2C(=O)CN1C(=O)c2ccccc2C1=O -1.31, CC(C)(C)c1nc2ccccc2c(=O)n1N1C(=O)c2ccccc2C1=O -0.127, Cc1cccc(OCc2nnc(SCc3nc4cc(C(F)(F)F)ccc4c(=O)[nH]3)o2)c1 -1.8, CSc1cc(C)n(-c2ccccc2C)c(=S)c1C(C)=O 0.0764, Cc1ccccc1NC(=O)Cc1nnc(SCC(=O)N2CCN(c3ccccc3)CC2)n1C 0.445, O=C1CCCC2=C1C(c1ccccc1)n1c(s/c(=C/c3cccc(F)c3)c1=O)=N2 (stereo not given) 0.975, CSc1ccc(S(=O)(=O)NCc2ccc(Cl)cc2)cc1 -1.35, NC(=O)CC[C@@H]1NC(=O)[C@H](CO)NC(=O)c2cc([N+](=O)[O-])cc(I)c2NCC[C@@H](C(N)=O)NC1=O 0.984, CCN(CC)CCC(c1cc(OC)c(OC)c(OC)c1)c1c(OC)cc(OC)c2c(-c3ccccc3)cc(=O)oc12 (stereo not given) -1.5, COc1ccc(CN2[C@@H](CC(=O)O)c3cc(F)ccc3S2(=O)=O)cc1 -2.11, C=CCn1c(-c2ccc(Cl)cc2)ccc(C#N)c1=O -1.56, CCN(CC)C(=O)CC(c1ccc2c(c1)OCO2)c1c(OC)cc(OC)c2c(-c3ccccc3)cc(=O)oc12 (stereo not given) -1.45, CC1(c2nnc(-c3ccncc3)o2)CC(c2cccnc2)=NO1 (stereo not given) 0.534, COC(=O)c1ccccc1OCC(=O)N1CCN(c2ccc(Cl)cc2)CC1 -1.9, C=CCOC(=O)C1=C(C)NC(C)=C(C(=O)OCC=C)C1c1cccs1 -3.25, CC1(OC(=O)C2CCCC2)C(=O)C=C2C=C(c3ccc(C#N)cc3)OC=C2C1=O (stereo not given) -0.314, O=C(CSc1nnc(-c2cccs2)n1-c1ccccc1)NCc1ccco1 0.148, COc1cccc(N2CCN(C(=O)Nc3ccc4c(c3)NC(=O)CO4)CC2)c1 -0.0474, NS(=O)(=O)c1ccc(Nc2nc(-c3ccccc3)cs2)cc1 0.0269, CCC1(CC)Cc2ccccc2-c2nc3ccccc3c(=O)n21 -0.963, Cc1ccc(CNC(=O)c2ccc3c(c2)S(=O)(=O)c2ccccc2C3=O)cc1 0.00734, Cc1ccc(-n2c(C)cc(/C=C(\C#N)C(=O)NCC3CCCO3)c2C)cc1 (stereo not given) -1.95
